Screen size: about 330,000 compounds; about 4,600 (1.4%) were called active. The sample holds actives, similar compounds and a random draw of the others, so the mix is not that of the screen.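 Rule for the calls: active = inhibition of 40% or more at the single tested concentration; inactive = the rest.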
Experiment: wild-type TIM10 yeast growth inhibition – luminescence, uHTS, counter-screen for tim10-1 yeast inhibitor project, primary screen (AID 463195);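 note: wild-type TIM10 isogenic control strain grown at permissive 25 °C; 0% = DMSO yeast wells and 100% = minimal medium wells without yeast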
Conditions: S. cerevisiae TIM10 strain growth, BacTiter-Glo luminescence, 24 h; at 10 µM; stronger effect = higher value

| SMILES | inhibition |
| --- | --- |
| CCN(CC)C(=O)c1sc2nc(-c3ccccc3)ccc2c1N | 18.6% (inactive) |
| O=C(O)CC1(CC(=O)Nc2cccc(C(F)(F)F)c2)CCCC1 | -9.42% (inactive) |
| CCN(CC)S(=O)(=O)N1CCC(C(=O)NC(C)CCc2ccccc2)CC1 (configuration not stated) | -3.42% (inactive) |
| O=C(/C=C/Sc1ncn[nH]1)c1ccc(Cl)cc1 | 73.5% (active) |
| CCN(CC(=O)NC(C)C)C(=O)c1cc(S(=O)(=O)N2CCCCC2)ccc1N1CCCCC1 | -4.18% (inactive) |
| Cc1ccc(-c2ccnc3nc(Sc4ncc(C(F)(F)F)cc4Cl)nn23)cc1 | 42.2% (active) |
| COc1cc(/C=N/n2c(C)n[nH]c2=S)ccc1OCc1ccccc1 | 8.61% (inactive) |
| Cc1nn2c(c1-c1ccccc1)N=C(c1ccco1)CC2c1ccccc1 (configuration not stated) | 48.1% (active) |
| C=CCN(C(=O)Cn1ncc2c1-c1cc(C)ccc1OC2)c1ccccc1 | 16.6% (inactive) |
| CC(=O)Nc1ccc(Nc2c([N+](=O)[O-])cc(S(C)(=O)=O)cc2[N+](=O)[O-])cc1 | -6.6% (inactive) |
| Cc1cc(C)nc(SCC(=O)N(C)C)n1 | -9.49% (inactive) |
| Nc1cc(OC(=O)c2ccccc2Br)nn1S(=O)(=O)c1ccccc1 | 46.5% (active) |
| CC(C)Oc1c(Br)cc(Br)cc1/C=N/NC(N)=S | 51.7% (active) |
| CC(C)CCNC(=O)C1CCC(CNc2c(N3CCC(C)CC3)c(=O)c2=O)CC1 (configuration not stated) | 2.16% (inactive) |
| CCc1ccc2nc(N(CCCN(C)C)C(=O)c3ccc4c(c3)OCCO4)sc2c1 | 13.5% (inactive) |
| CSc1nnc2ccc(-c3ccc(C)cc3)nn12 | 7.14% (inactive) |
| Cc1ccc(CCN2CC(C(=O)O)CC2=O)cc1 (configuration not stated) | -9.17% (inactive) |
| CC1=NN(c2ccc(Cl)c(C(=O)O)c2)C(=O)/C1=C/c1ccc(-c2ccccc2[N+](=O)[O-])o1 | 12.6% (inactive) |
| O=C1OC[C@@H]2CCCN2C(=O)[C@H](CC(=O)N(CCO)Cc2ccccc2)C/C=C\CC[C@@H]1Cc1ccc(F)cc1 | 1.13% (inactive) |
| CC1(c2ccccc2)CC(C)(C)N(C(=O)c2cc([N+](=O)[O-])cc([N+](=O)[O-])c2)c2ccccc21 (configuration not stated) | -3.92% (inactive) |
| CCC(C)(C)NC(=O)CN(Cc1cccs1)C(=O)CNS(=O)(=O)c1ccc(F)cc1 | 3.15% (inactive) |
| CN(C)CCN(C(=O)CN1C(=O)c2ccccc2C1=O)c1nc2cc3c(cc2s1)OCCO3 | -5.86% (inactive) |
| CCC(C)(C)n1nnnc1C(c1cccs1)N1CCN(c2nc3ccccc3s2)CC1 (configuration not stated) | 37.8% (inactive) |
| CCc1ccccc1NC1c2ccccc2C(=O)N1c1cccnc1 (configuration not stated) | -1.26% (inactive) |
| O=C(CNC(=O)c1cccnc1)N/N=C/c1cc(Br)c(O)c(Br)c1 | -19.5% (inactive) |
| Cn1c(SCc2ccc(F)cc2)nnc1-c1ccncc1 | -15.7% (inactive) |
| COc1ccc2c(CN3CCN(S(=O)(=O)c4cccs4)CC3)cc(=O)oc2c1 | 52.4% (active) |

From PubChem BioAssay AID463195 (Sanford-Burnham Center for Chemical Genomics, 2010)
